From the supplement of paper PMC10849652
Of roughly 7,900 targets only a part is listed; those with a hit were picked by preference. About 0.6% of all pairs of compound and target were hits. Values without a mark were called inactive.

Columns and labels:
Assay in all cases: log2 fold change, soluble protein after heating vs DMSO (PISA); higher = thermal stabilisation; K562 cells, 10 uM, 30 min; active = over 0.2 and 3.5 SD of the protein, either way, in both replicates (recomputed)
saracatinib = compound: CN1CCN(CCOc2cc(OC3CCOCC3)c3c(Nc4c(Cl)ccc5c4OCO5)ncnc3c2)CC1 [saracatinib]
Procedure, shortened: (§1)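 K562 cells at 2×10^6 cells/mL were treated with 10 μM compound for 30 min. Aliquots were heated for 3 min across 48°C-58°C, pooled, and extracted in PBS with 0.5% NP-40 at 4°C; soluble protein was the supernatant after 21,000xg for 90 min. Soluble protein was quantified by TMTpro 16plex LC-MS/MS with channel sums equalised, and reported as log2 fold change in thermal stability against DMSO controls, with values from duplicates.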

sotrastaurin = compound: CN1CCN(c2nc(C3=C(c4c[nH]c5ccccc45)C(=O)NC3=O)c3ccccc3n2)CC1 [sotrastaurin]
Procedure, shortened: as §1

alvocidib = compound: CN1CC[C@H](c2c(O)cc(O)c3c(=O)cc(-c4ccccc4Cl)oc23)[C@H](O)C1 [alvocidib]
Procedure, shortened: as §1

Tubastatin A = compound: CN1CCc2c(c3ccccc3n2Cc2ccc(C(=O)NO)cc2)C1 [Tubastatin A]
Procedure, shortened: as §1

[1] = compound: CNC(=O)C1=CC=CC=C1NC2=NC(=NC=C2Cl)NC3=C(C=C(C=C3)N4CCOCC4)OC
Procedure, shortened: as §1

defactinib = compound: CNC(=O)c1ccc(Nc2ncc(C(F)(F)F)c(NCc3nccnc3N(C)S(C)(=O)=O)n2)cc1 [defactinib]
Procedure, shortened: as §1

rucaparib = compound: CNCc1ccc(-c2[nH]c3cc(F)cc4c3c2CCNC4=O)cc1 [rucaparib]
Procedure, shortened: as §1

[2] = compound: CNc1nc(-c2ccc3c(N)n[nH]c3c2)cc(N2C[C@@H](C(=O)NC3CCCCC3)CC[C@H]2C)n1
Procedure, shortened: as §1

encorafenib = compound: COC(=O)N[C@@H](C)CNc1nccc(-c2cn(C(C)C)nc2-c2cc(Cl)cc(NS(C)(=O)=O)c2F)n1 [encorafenib]
Procedure, shortened: as §1

[3] = compound: COC(=O)[C@H](CCSC)NC(=O)C1=C(C=C(C=C1)NC[C@H](CS)N)C2=CC=CC=C2
Procedure, shortened: as §1

Chain of UniProt O94925 (O94925 whole entry, looked up): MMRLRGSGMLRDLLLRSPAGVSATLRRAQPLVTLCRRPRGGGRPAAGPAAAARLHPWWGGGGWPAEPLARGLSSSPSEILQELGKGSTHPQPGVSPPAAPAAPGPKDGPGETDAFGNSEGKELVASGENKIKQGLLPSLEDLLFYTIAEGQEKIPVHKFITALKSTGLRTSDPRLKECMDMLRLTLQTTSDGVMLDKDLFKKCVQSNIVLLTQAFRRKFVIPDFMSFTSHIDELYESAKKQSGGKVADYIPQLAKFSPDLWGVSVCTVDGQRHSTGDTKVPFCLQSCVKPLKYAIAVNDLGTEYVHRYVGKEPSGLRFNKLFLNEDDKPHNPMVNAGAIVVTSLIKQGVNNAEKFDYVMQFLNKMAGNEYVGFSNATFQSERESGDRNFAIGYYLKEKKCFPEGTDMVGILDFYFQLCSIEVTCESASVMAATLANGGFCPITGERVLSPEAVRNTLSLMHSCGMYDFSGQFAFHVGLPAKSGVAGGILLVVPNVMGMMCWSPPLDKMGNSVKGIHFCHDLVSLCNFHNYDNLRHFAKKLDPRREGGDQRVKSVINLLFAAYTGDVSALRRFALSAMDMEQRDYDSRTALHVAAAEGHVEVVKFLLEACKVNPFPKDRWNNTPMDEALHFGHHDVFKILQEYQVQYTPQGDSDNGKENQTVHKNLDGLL
Chain of UniProt Q16774 (Q16774 whole entry, looked up): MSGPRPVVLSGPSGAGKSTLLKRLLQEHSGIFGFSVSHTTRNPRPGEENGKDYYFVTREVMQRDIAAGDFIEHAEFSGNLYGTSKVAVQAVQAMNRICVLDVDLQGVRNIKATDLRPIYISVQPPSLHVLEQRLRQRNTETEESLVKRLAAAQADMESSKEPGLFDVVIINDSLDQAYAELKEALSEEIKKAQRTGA
Chain of UniProt Q9UKN8 (Q9UKN8 whole entry, looked up): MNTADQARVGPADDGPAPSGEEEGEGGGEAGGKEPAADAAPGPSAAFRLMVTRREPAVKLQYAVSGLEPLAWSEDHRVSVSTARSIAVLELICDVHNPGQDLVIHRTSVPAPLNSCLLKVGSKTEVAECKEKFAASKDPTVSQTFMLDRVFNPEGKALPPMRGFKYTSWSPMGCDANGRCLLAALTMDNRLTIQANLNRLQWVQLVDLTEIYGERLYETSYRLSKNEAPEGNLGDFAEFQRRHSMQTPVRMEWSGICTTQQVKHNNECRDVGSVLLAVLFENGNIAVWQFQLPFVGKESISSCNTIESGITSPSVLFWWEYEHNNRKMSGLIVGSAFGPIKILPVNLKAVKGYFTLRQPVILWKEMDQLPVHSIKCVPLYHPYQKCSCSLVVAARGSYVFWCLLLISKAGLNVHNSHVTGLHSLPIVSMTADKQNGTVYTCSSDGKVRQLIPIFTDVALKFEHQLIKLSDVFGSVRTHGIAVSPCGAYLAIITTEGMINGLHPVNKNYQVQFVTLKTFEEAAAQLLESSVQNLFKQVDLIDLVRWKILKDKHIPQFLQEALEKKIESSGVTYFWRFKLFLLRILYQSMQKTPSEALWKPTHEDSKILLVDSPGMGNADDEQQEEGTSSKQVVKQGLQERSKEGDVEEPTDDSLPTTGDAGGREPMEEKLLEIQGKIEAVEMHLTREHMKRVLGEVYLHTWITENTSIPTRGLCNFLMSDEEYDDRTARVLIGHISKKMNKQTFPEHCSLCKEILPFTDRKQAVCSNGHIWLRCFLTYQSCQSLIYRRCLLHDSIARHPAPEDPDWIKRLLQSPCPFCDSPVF
Chain of UniProt P08236 (P08236 whole entry, looked up): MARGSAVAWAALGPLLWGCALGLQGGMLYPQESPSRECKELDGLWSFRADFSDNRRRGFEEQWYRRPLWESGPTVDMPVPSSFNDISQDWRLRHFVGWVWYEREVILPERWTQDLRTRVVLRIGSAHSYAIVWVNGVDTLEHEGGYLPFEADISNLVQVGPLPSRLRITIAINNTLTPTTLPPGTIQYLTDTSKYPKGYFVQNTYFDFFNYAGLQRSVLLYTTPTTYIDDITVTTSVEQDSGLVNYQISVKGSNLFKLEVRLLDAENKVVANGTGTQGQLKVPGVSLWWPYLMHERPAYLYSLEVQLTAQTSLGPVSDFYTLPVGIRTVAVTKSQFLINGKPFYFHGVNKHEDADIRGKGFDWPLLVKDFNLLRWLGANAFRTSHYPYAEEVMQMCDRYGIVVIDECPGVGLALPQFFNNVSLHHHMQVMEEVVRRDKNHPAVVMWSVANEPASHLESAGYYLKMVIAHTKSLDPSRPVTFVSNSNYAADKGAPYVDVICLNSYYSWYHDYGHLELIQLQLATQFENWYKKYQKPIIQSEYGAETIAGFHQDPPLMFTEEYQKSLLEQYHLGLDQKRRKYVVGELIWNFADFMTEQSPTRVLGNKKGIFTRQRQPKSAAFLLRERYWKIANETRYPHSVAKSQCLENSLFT
Chain of UniProt P23434 (P23434 whole entry, looked up): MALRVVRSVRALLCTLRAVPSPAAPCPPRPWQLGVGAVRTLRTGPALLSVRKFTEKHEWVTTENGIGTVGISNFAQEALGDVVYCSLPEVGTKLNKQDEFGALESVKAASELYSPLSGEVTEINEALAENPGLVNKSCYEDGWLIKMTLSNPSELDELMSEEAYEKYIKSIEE
Chain of UniProt Q9NZC3 (Q9NZC3 whole entry, looked up): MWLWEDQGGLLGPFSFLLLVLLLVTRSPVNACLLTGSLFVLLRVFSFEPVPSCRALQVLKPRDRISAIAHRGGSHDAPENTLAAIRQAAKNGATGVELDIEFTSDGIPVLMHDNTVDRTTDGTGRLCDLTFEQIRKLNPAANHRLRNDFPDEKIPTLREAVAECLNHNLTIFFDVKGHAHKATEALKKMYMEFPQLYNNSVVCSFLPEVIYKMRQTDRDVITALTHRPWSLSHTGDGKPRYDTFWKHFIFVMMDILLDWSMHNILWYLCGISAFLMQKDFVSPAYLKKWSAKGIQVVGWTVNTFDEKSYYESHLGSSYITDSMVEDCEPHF
Chain of UniProt P50213 (P50213 whole entry, looked up): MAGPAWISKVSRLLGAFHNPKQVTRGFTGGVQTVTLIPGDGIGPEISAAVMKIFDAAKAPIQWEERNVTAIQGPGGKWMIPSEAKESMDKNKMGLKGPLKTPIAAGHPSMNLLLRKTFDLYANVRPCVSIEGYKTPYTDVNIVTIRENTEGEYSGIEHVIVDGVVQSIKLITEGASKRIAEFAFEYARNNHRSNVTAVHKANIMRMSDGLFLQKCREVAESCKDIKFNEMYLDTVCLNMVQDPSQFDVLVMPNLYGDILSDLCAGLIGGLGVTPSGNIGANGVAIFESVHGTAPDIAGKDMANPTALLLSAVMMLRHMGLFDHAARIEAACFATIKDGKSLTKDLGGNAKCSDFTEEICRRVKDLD
Chain of UniProt P15976 (P15976 whole entry, looked up): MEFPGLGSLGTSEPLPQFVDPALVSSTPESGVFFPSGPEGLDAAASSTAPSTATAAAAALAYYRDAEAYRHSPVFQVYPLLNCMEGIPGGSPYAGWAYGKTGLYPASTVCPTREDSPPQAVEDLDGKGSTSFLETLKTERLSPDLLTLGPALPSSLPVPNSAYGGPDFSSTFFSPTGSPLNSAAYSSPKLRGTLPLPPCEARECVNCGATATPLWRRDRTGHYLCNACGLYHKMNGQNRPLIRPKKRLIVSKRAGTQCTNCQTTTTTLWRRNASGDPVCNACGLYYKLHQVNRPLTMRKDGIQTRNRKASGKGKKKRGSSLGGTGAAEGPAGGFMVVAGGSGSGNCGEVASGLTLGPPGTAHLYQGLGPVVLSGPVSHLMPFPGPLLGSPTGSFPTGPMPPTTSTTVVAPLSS
Chain of UniProt Q9Y692 (Q9Y692 whole entry, looked up): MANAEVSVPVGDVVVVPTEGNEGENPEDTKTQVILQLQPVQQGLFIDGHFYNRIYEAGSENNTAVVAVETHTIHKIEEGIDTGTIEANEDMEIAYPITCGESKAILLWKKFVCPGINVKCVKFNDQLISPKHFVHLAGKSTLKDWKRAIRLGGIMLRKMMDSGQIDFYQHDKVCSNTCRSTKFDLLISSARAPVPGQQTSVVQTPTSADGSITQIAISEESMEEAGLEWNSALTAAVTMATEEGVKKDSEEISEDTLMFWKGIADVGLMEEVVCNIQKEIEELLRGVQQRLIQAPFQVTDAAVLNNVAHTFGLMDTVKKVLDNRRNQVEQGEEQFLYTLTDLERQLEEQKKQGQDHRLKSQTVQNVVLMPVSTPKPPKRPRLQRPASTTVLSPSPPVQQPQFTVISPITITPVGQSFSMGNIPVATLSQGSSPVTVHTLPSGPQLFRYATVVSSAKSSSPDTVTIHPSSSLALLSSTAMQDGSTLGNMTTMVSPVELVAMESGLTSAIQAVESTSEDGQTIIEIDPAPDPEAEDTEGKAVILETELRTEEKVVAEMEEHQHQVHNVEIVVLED
Chain of UniProt Q10471 (Q10471 whole entry, looked up): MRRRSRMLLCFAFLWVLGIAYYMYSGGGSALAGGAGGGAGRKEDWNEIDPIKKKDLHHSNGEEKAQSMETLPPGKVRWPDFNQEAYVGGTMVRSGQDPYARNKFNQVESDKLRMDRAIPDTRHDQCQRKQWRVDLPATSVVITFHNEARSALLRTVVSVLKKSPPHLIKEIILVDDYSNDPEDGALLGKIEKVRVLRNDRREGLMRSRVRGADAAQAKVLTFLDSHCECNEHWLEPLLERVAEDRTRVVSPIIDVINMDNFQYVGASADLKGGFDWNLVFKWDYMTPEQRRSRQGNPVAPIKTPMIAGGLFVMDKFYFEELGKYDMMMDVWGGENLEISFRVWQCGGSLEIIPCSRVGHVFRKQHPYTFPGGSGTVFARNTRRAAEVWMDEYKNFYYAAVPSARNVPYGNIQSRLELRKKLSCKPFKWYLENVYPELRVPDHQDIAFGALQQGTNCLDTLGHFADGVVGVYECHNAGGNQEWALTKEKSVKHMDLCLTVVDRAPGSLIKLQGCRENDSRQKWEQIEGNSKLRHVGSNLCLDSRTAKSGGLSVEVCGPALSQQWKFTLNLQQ
Chain of UniProt P69905 (P69905 whole entry, looked up): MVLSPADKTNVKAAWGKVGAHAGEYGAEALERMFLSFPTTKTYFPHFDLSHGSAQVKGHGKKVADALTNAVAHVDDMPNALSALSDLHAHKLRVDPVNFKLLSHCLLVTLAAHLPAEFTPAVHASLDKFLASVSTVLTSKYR

| Target | log2 fold change (saracatinib) | log2 fold change (sotrastaurin) | log2 fold change (alvocidib) | log2 fold change (Tubastatin A) | log2 fold change [1] | log2 fold change (defactinib) | log2 fold change (rucaparib) | log2 fold change [2] | log2 fold change (encorafenib) | log2 fold change [3] |
| --- | --- | --- | --- | --- | --- | --- | --- | --- | --- | --- |
| IDH3A (UniProt P50213) | -0.004 | 0.008 | -0.056 | -0.058 | -0.026 | -0.023 | -0.031 | -0.026 | -0.01 | 0.002 |
| GLS isoform 3 (UniProt O94925) | -0.025 | -0.027 | -0.246 | 0.14 | -0.025 | -0.139 | -0.045 | -0.063 | 0.039 | 0 |
| GDE1 (UniProt Q9NZC3) | 0.029 | 0.051 | -0.059 | -0.316 (active) | -0.003 | -0.017 | 0.009 | 0.01 | -0.017 | 0.024 |
| GLB1 (UniProt P16278) | -0.011 | 0.059 | -0.018 | -0.032 | 0.034 | 0.004 | 0 | 0.002 | 0.003 | 0.036 |
| GPAT4 (UniProt Q86UL3) | 0.042 | 0.046 | -0.046 | -0.039 | 0.04 | -0.017 | 0.055 | -0.069 | -0.021 | 0.031 |
| GCSH (UniProt P23434) | -0.024 | 0.057 | 0.009 | -0.017 | 0.021 | -0.01 | -0.012 | -0.004 | -0.028 | -0.008 |
| GUK1 isoform 2 (UniProt Q16774) | 0.001 | -0.223 | -0.092 | 0.064 | 0.027 | -0.162 | 0.175 | 0.026 | -0.079 | 0 |
| HMOX2 (UniProt P30519) | -0.071 | -0.04 | -0.06 | 0.004 | 0.03 | -0.049 | 0.036 | 0.15 | 0.081 | -0.038 |
| GCLM (UniProt P48507) | 0.012 | -0.055 | -0.126 | 0.061 | 0.155 | -0.151 | 0.033 | -0.045 | 0.048 | -0.042 |
| HPCAL1 (UniProt P37235) | 0.011 | 0.017 | -0.004 | -0.085 | 0.048 | -0.008 | 0.013 | -0.107 | -0.014 | -0.025 |
| GTF3C4 (UniProt Q9UKN8) | 0.06 | 0.021 | -0.03 | -0.009 | -0.005 | -0.081 | 0.029 | -0.001 | 0.043 | -0.01 |
| GINS2 (UniProt Q9Y248) | -0.078 | -0.17 | -0.181 | 0.076 | 0.025 | -0.067 | -0.005 | 0.203 | 0.017 | 0.057 |
| HNRNPUL2 (UniProt Q1KMD3) | -0.023 | 0.039 | 0.166 | 0.065 | -0.06 | 0.259 (active) | 0.125 | -0.017 | 0.007 | 0.006 |
| GSTM4 (UniProt Q03013) | -0.106 | -0.066 | -0.065 | -0.044 | 0.003 | -0.086 | -0.385 (active) | 0.06 | -0.238 | 0.093 |
| FCHO1 (UniProt O14526) | -0.064 | -0.162 | -0.049 | 0.007 | 0.043 | -0.042 | 0.248 | 0.054 | 0.101 | 0.046 |
| GUSB (UniProt P08236) | 0.03 | -0.004 | 0.021 | -0.054 | 0.045 | -0.055 | 0.048 | -0.039 | 0.128 | 0.029 |
| GBF1 (UniProt Q92538) | -0.055 | -0.103 | -0.023 | 0.034 | -0.024 | -0.031 | 0.044 | 0.059 | 0.104 | -0.015 |
| GMEB1 (UniProt Q9Y692) | -0.055 | -0.06 | -0.123 | -0.022 | 0.028 | -0.06 | -0.047 | -0.051 | 0.043 | -0.003 |
| H2AFX (UniProt P16104) | -0.123 | 0.081 | 0.249 | 0.025 | -0.003 | 0.53 | 0.347 | 0.089 | -0.013 | 0.233 |
| HNRNPK isoform 2 (UniProt P61978) | -0.057 | -0.037 | -0.155 | 0.064 | -0.017 | -0.228 (active) | -0.053 | 0.015 | 0.028 | 0.003 |
| GATA1 (UniProt P15976) | 0.097 | -0.042 | 0.128 | -0.049 | 0.104 | 0.088 | 0.086 | -0.014 | 0.054 | 0 |
| GGA2 (UniProt Q9UJY4) | -0.054 | 0.053 | -0.034 | -0.088 | -0.025 | 0.025 | -0.064 | -0.054 | 0.068 | 0.122 |
| HBA1 (UniProt P69905) | -0.017 | 0.036 | -0.02 | 0.035 | -0.01 | -0.014 | -0.036 | 0.011 | -0.043 | -0.034 |
| GTF2B (UniProt Q00403) | -0.155 | -0.103 | -0.22 | 0.135 | -0.013 | -0.144 | -0.017 | 0.026 | 0.023 | -0.01 |
| HIKESHI (UniProt Q53FT3) | 0.03 | 0.043 | -0.068 | -0.01 | 0.046 | -0.038 | 0.029 | -0.003 | 0.024 | 0.028 |
| GALNT2 (UniProt Q10471) | -0.025 | 0.005 | -0.012 | 0.013 | 0.004 | 0.023 | -0.046 | -0.015 | 0.036 | -0.017 |
| FBL (UniProt P22087) | 0.11 | -0.016 | 0.262 | -0.022 | -0.012 | 0.375 | 0.511 | 0.002 | 0.096 | 0.023 |
| FECH isoform 2 (UniProt P22830) | -0.035 | 0.008 | -0.016 | -0.12 | 0.245 | 0.102 | 0.043 | 0.538 | -0.033 | -0.116 |
| GGT7 (UniProt Q9UJ14) | 0.066 | 0.051 | -0.049 | 0.053 | -0.042 | -0.027 | -0.038 | -0.091 | 0 | -0.011 |
